Results from PubChem BioAssay AID912 (National Center for Advancing Translational Sciences (NCATS), 2007).
Several values for one entry are separate records, joined by “and”; a condition that tells them apart may be missing. Equal values may be shown once. Out of some 70,000 compounds screened, about 470 (0.67%) were called active. A call without a number means that no potency is given here. Inconclusive results (about 18%) are left out. The sample holds actives, similar compounds and a random draw of the others, so the mix is not that of the screen. Values without a mark were called inactive. Calls follow the shape of the full dose curve.
Potency is read from the fitted curve at half-maximal effect.

Experiment: qHTS Assay for Anthrax Lethal Toxin Internalization; also: nearly all actives have a fitted effect of over 50% in size
Conditions: Cells, FRET ratio (460/530); series mostly up to 40 µM
With `CO[C@@H]1COC(=O)C/C=C\[C@H](C)[C@@H](NS(=O)(=O)c2ccc(C)cc2)COC(=O)C/C=C\[C@@H]1C` the activity change, negative = inhibition was -10% [at 8 µM] and -6.83% [at 8 µM].
For `CC1CCCC(C)N1CCCNC(=O)c1cc2c(=O)n(C)c3ccccc3c2n1C` (centres undefined), the Potency was 3.98 µM (active).
With `C=CCOC(=O)COCCC(C)C` the activity change, negative = inhibition was “inactive”.
With `COCCn1c(=O)c(-c2cc(F)cc(F)c2)nc2cncnc21` the activity change, negative = inhibition was “inactive”.
With `FC(F)(F)c1ccccc1-c1cc(NCc2ccccc2)ncn1` the activity change, negative = inhibition was “inactive”.
For `C[C@]1(C(=O)NCCc2c[nH]c3ccccc23)C=C[C@@H](Cc2ccccc2)N1C(=O)c1ccccc1`, the activity change, negative = inhibition was “inactive”.
With `O=C(Nc1ccncc1)c1cc2ccccc2o1` the activity change, negative = inhibition was “inactive”.
With `CC(C)CO` the activity change, negative = inhibition was “inactive”.
In the case of `CC1CN(Cc2nc3c(c(=O)n(C)c(=O)n3C)n2Cc2cccc(Cl)c2)CC(C)O1` (centres undefined), the activity change, negative = inhibition is reported as “inactive”.
In the case of `CC(=O)N1CCC2(CCCN(Cc3ccc(C#N)cc3)C2)CC1`, the activity change, negative = inhibition is reported as “inactive”.
In the case of `CCOC(=O)C1CCc2nc3ccccc3c(=O)n21` (centres undefined), the activity change, negative = inhibition is reported as “inactive”.
In the case of `N#Cc1nc(COc2ccc(-c3ccccc3)cc2)oc1NCc1cccnc1`, the activity change, negative = inhibition is reported as “inactive”.
With `C[N+](C)(C)CCCCCNCC12CC3CC(CC(C3)C1)C2` the activity change, negative = inhibition was “inactive”.
Work on `CN(C)CCSS(=O)(=O)O` yielded an activity change, negative = inhibition of -2.2% [at 8 µM].
With `CCC[C@@H]1C[C@@]1(CCC)C(NS(=O)(=O)c1cccc2cccnc12)c1ccc(Cl)cc1` (some centres undefined) the activity change, negative = inhibition was “inactive”.
`CO[C@H]1COC(=O)C/C=C\[C@H](C)COC(=O)[C@@H](OCc2ccccc2)/C=C\[C@@H]1C` gave an activity change, negative = inhibition of -13% [at 1.6 µM].
For `O=C(CC(Cc1ccccc1)C(=O)O)NCCc1ccc2c(c1)OCO2` (centres undefined), the activity change, negative = inhibition was “inactive”.
With `Cc1ccnc(-n2sc3ccccc3c2=O)n1` the Potency was 0.316 µM (active).
For `Cc1cccc(C(=O)O)c1[N+](=O)[O-]`, the activity change, negative = inhibition was “inactive”.
With `CC(C)C[C@@H](CC(=O)N[C@@H](CCC(=O)O)CC(=O)O)NC(=O)[C@@H]1CCCC[C@H]1NC(=O)C[C@@H](NC(=O)C[C@H](Cc1c[nH]c2ccccc12)NC(=O)[C@@H]1CCCC[C@H]1N)C(C)C` the activity change, negative = inhibition was “inactive”.
With `N#Cc1nc(-c2ccc(OCc3ccccc3)cc2)oc1NCCCN1CCOCC1` the Potency was 12.6 µM (active).
For `O=C(COc1ccc2oc3c(c2c1)CCCC3)Nc1ccccn1`, the activity change, negative = inhibition was “inactive”.
Molecule `CC(C)CN1CCc2nc(-c3ccccc3)c3c(c2C1)COC(C)C3` (centres undefined) has an activity change, negative = inhibition of -16% [at 8 µM].
For `Cc1ccnc(N)c1`, the activity change, negative = inhibition was “inactive”.
With `CS(=O)(=O)N1CCC2(CC1)CN(Cc1ccccc1)C2` the activity change, negative = inhibition was “inactive”.
For `c1ccc(Oc2ccccc2)cc1`, the activity change, negative = inhibition was “inactive”.
In the case of `c1ccc(CN2CC[C@@]3(CCCNC3)C2)cc1`, the Potency is reported as 10 µM (active).
For `CC(=O)OCC1OC(C#CCCCc2ccccc2)C=CC1OC(C)=O` (centres undefined), the activity change, negative = inhibition was -3.55% [at 8 µM].
In the case of `C=C1c2cc(CC)ccc2NC(=O)N1c1ccc(C)cc1`, the Potency is reported as 10 µM (active).
With `CCOc1ccc(/C(O)=C2/C(=O)C(=O)N(Cc3cccnc3)C2c2ccc(N(C)C)cc2)c(C)c1` (centres undefined) the activity change, negative = inhibition was “inactive”.
Molecule `COc1ccc2nccc(C(=O)O)c2c1` has an activity change, negative = inhibition of -6.5% [at 3.58 µM].
In the case of `Cc1c2c(nc3ccccc13)-c1cccc(=O)n1C2`, the activity change, negative = inhibition is reported as “inactive”.
In the case of `CCn1c(CNC(=O)c2ccc(OC)c(OC)c2)nnc1SCC(=O)Nc1ccccc1`, the activity change, negative = inhibition is reported as “inactive”.
Work on `COc1cccc([C@H]2Oc3ccc(OC)cc3/C(=N\OCC[C@@H]3C=C[C@H](OC(C)=O)[C@H](COC(C)=O)O3)[C@@H]2O)c1` yielded an activity change, negative = inhibition of -2.18% [at 8 µM].
With `O=C(CSC1=Nc2ccccc2C2=NC(c3ccccc3)C(=O)N12)NCC1CCCO1` (centres undefined) the activity change, negative = inhibition was “inactive”.
In the case of `O=C(NCCc1ccc(Cl)cc1)C1CC(=O)N(C2CCCCC2)C1` (centres undefined), the activity change, negative = inhibition is reported as “inactive”.
For `O=P(c1cccs1)(c1cccs1)c1cccs1`, the activity change, negative = inhibition was “inactive”.
With `Oc1ccc(O)c2c(O)cccc12` the activity change, negative = inhibition was “inactive”.
With `COc1ccc2c(=O)cc(-c3ccccc3)oc2c1O` the activity change, negative = inhibition was “inactive”.
With `CC(=O)CC(C)C` the activity change, negative = inhibition was “inactive”.
For `C/C=C/C=C/C(=O)O`, the activity change, negative = inhibition was “inactive”.
For `Cc1ccccc1OCC(=O)Nc1ccc(N2CCN(C(=O)C(C)C)CC2)c(Cl)c1`, the Potency was 12.6 µM (active).
For `c1ccc2nc(C3=NCCN3)cnc2c1`, the activity change, negative = inhibition was “inactive”.
For `CC(=O)N1[C@H](C)C=C[C@]1(Cc1ccccc1)C(=O)NCc1ccccn1`, the activity change, negative = inhibition was “inactive”.
